Bioassay records deposited in PubChem BioAssay by several laboratories.
PDI inh – blocks human protein disulfide isomerase activity; P07237; PDI insulin aggregation turbidity, A650, 90 min; inhibition, % at 10 µM; 350,000 compounds, 0.052% hits;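 active means mean inhibition across replicates of 30% or more, whatever share of single replicates reach that level; inconclusive means mean inhibition below 30% while every single replicate reaches 30%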
ERp5 block – inhibitors of human ERp5. ERp5 insulin aggregation, absorbance 650 nm, 90 min. 350,000 compounds, 0.05% hits. inhibition, % at 9.99 µM;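 active means mean replicate inhibition above about 25%, with every replicate also reaching it, limit read from the data, passing the limit was not always enough; inconclusive means only one of those two criteria met; inactive means neither criterion met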
ALR H2O2 inh – blocks human ALR sulfhydryl oxidase activity; P55789; inhibition, % (no concentration beside the values); 290,000 compounds, 3.8% hits; purified ALR, DTT oxidation, H2O2 HRP-luminol luminescence;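 active means mean replicate inhibition above about 79%, with every replicate also reaching it, limit read from the data; inconclusive means only one of the two criteria met; inactive means mean below limit and not every replicate reaching it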
NRP1-CendR mod – alters CendR peptide binding to human NRP-1 | O14786 | FAM-RPARPAR peptide binding to NRP-1, fluorescence polarization | inhibition, % at 25 µM | 360,000 compounds, 0.85% hits | AID 602438;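 active means inhibition or corrected inhibition above about 18%, plus a signal ratio from 0.5 to 1.5, limit read from the data, passing the limit was not always enough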
Target sequence (O14786 whole entry, looked up): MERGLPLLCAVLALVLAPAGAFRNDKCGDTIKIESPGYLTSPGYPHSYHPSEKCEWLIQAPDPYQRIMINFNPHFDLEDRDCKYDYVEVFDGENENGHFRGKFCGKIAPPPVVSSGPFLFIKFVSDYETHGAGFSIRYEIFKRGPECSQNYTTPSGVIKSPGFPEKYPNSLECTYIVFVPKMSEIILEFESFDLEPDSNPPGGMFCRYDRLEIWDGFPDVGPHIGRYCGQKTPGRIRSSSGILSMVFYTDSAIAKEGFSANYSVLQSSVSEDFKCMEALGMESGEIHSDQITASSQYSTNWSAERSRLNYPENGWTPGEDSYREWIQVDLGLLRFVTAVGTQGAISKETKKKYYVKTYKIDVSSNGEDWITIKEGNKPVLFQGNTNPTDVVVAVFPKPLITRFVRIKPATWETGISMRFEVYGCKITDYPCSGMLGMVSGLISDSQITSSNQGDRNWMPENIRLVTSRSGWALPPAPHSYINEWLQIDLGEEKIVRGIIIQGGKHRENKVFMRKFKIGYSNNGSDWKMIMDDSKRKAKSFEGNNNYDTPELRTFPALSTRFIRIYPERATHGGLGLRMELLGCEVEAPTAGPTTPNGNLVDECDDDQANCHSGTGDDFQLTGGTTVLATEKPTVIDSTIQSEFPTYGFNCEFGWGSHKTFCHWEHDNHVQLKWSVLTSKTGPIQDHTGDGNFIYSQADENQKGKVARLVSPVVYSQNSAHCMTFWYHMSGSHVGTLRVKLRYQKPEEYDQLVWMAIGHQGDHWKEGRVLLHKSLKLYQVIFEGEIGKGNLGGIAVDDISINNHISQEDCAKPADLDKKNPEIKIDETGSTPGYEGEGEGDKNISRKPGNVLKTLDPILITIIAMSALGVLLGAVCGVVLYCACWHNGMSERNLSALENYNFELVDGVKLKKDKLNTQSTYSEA
ARNT TACC3 PPI – disrupts binding between human ARNT and TACC3. inhibition, % at 9.99 µM. Q9Y6A5. 390,000 compounds, 0.66% hits. AlphaScreen His-ARNT PAS-B/GST-TACC3 binding, luminescence; TACC3 fragment carries E629A point mutation. AID 623870;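 active means mean inhibition of replicates at least 50% and at least half of replicates each reaching 50%; inconclusive means half or more replicates reach 50% but mean below 50%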;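 further: 0% = complete ARNT plus TACC3 wells and 100% = ARNT alone without TACC3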
PglD DTNB – PglD (C. jejuni) enzyme inhibition. purified PglD enzyme, DTNB colorimetric CoA detection. inhibition, % at 12.5 µM. AID 602405. 360,000 compounds, 0.098% hits; in the data active means inhibition above about 16%, passing the limit was not always enough; inconclusive means no clear call, values can overlap the other calls
An asterisk follows results filed as active; ? = inconclusive; . = no result shown; ! = not confirmed by another sample. Shown is part of a subset that was picked to be rich in hits.

SMILES	PDI inh	ERp5 block	ALR H2O2 inh	NRP1-CendR mod	ARNT TACC3 PPI	PglD DTNB
CCOC(=O)c1nsnc1NCCCl	-1.5	9.2	-5.7	21.5*	-4.9	5.7
C1=C(c2ccccc2)CCNC1	7.8	-4.0	3.1	-13.0	.	4.2
Oc1ccc(C2=CCNCC2)cc1O	-4.6	2.1	99.1*	17.3	2.4	1.0
CNC(C)Cc1ccccc1Sc1ccc(O)cc1 (centres undefined)	18.9	.	99.1*	-0.7	-0.8	-2.3
Cc1cc(Br)ccc1N1C(=O)CC(=O)NC1=O	8.8	.	85.4*	-35.4	11.6	2.8
CC(=O)OC1CC(OC2C(O)CC(OC3C(O)CC(OC4CCC5(C)C(CCC6C5CCC5(C)C(C7=CC(=O)OC7)CCC65O)C4)OC3C)OC2C)OC(C)C1OC1OC(CO)C(O)C(O)C1O (centres undefined)	4.7	-13.0	.	4.8	-53.1	.
Nc1ccc(N2CCN(Cc3ccccc3Cl)CC2)c(Cl)c1	-0.2	.	89.4*	0.6	-0.4	0.2
COC(=O)[C@H]1[C@H](CO)[C@H]2Cn3c(cccc3=O)[C@@H]1N2Cc1nccs1	.	1.5	.	.	1.3	0.7
CC=Cc1ccc2n(c1=O)C[C@@H]1[C@@H](CO)[C@H](C(=O)N(C)C)[C@H]2N1C (mixture of isomers)	.	-3.7	.	.	0.4	-2.0
Clc1ccccc1CN1CCN(c2cccc3[nH]ccc23)CC1	5.8	.	96.5*	5.3	2.6	3.6
COc1ccc2c(c1)C1OCCNC1CC2 (centres undefined)	.	0.8	.	1.1	.	.
CCN(CC)c1ccc(N=Cc2c(O)n(-c3ccccc3C)c(=O)[nH]c2=O)cc1	-4.4	.	98.5*	-106.6	-1.6	-0.5
CCN(CC)c1ccc(N=Cc2c(O)n(-c3ccccc3)c(=O)[nH]c2=O)cc1	6.1	1.0	81.4*	-57.5	-1.0	.
Cc1ccc(C2(O)CCN3CCCCC32)cc1 (centres undefined)	-10.1	.	0.0	28.6*	8.2	-0.7
CC[n+]1c(/C=C/C=C/c2ccc(N(C)C)cc2)sc2ccccc21	2.3	1.0	.	-26.4	48.4*	3.9
COc1ccc(C(=O)N/N=C/C23CC[C@@H](O)CC2(O)CC[C@@H]2[C@@H]3CCC3(C)C(C4=CC(=O)OC4)CCC23O)cc1 (some centres undefined)	11.7	2.2	.	-7.3	19.4	.
C=CCN1CC[C@]23c4c5ccc(O)c4O[C@H]2C(=O)CC[C@@]3(O)[C@H]1C5	0.3	5.2	5.9	-4.9	-2.1	0.2
C/C=C/c1ccc(C2[C@@H]3CN(Cc4cccc(F)c4)C[C@H]2N3)cc1 (some centres undefined)	.	2.1	.	.	.	.
O=C1CC(=O)N(c2cccc(Br)c2)C(=O)N1	6.7	1.7	24.7	-24.3	1.6	-9.4
Oc1cc2c(cc1O)[C@H]1c3ccccc3CN[C@@H]1CC2	.	.	99.0*	.	.	.
COc1cc(C(=O)N/N=C/C23CC[C@@H](O)CC2(O)CC[C@@H]2[C@@H]3CCC3(C)C(C4=CC(=O)OC4)CCC23O)ccc1O (some centres undefined)	0.6	21.8	95.3*	-4.1	0.0	.
O=C(Cc1ccccc1)N1CC2(C1)[C@@H](c1ccccc1)[C@@H](CO)N2Cc1cccc(F)c1	.	-3.6	.	.	.	.
O=C(O)[C@@H]1[C@@H](CO)[C@@H]2Cn3c(ccc(-c4ccncc4)c3=O)[C@H]1N2C(=O)C1CCCC1	.	-2.6	.	.	.	.
O=C(Cc1ccncc1)N1CCCCN2[C@H](C1)[C@H](c1ccc(C#Cc3ccccc3F)cc1)[C@@H]2CO	.	-2.3	.	.	4.3	1.8
CN1CCC(O)(c2ccccc2)C(C(=O)c2ccccc2)C1 (centres undefined)	8.3	.	10.0	-5.3	.	-5.4
SMILES	PDI inh	ERp5 block	ALR H2O2 inh	NRP1-CendR mod	ARNT TACC3 PPI	PglD DTNB
CN1CCC(O)(c2ccccc2)C2CCCC21 (centres undefined)	9.0	-1.2	-3.5	2.1	2.3	5.0
O=C1C(Cl)=CC(=Nc2ccc(O)cc2)C=C1Cl	?	2.2	99.0*	0.1	.	-5.5
c1ccc2c(CN3CCCCCCC3)c[nH]c2c1	-0.2	.	10.4	3.5	0.1	-5.4
CC(N)Cc1ccc(O)cc1 (centres undefined)	.	1.8	.	.	.	.
Clc1ccc(N2CCN(Cc3ccccc3Cl)CC2)cc1	-0.7	0.4	15.7	7.8	-0.8	-4.9
CCC(COC(=O)c1cc(OC)c(OC)c(OC)c1)(c1ccccc1)N(C)C (centres undefined)	4.1	-3.0	-2.0	22.9*!	-13.4	4.8
